From PubChem
KCNH2 WT inh: qHTS for Inhibitors of KCHN2 3.1: Wildtype qHTS | U2OS, BacMam KCNH2, thallium flux FluxOr; active compounds read low | activity change, % at 1.84 µM | 340,000 compounds, 0.37% hits | Voltage-gated inwardly rectifying potassium channel KCNH2 (Homo sapiens), Q12809;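 active means maximum activity change below -70%; inconclusive means maximum activity change between -70% and -50%; inactive means maximum activity change above -50%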
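U2OS cells transduced with wild-type KCNH2 virus are loaded with FluxOr dye for 45 min, and thallium flux is measured in kinetic reads before and after stimulation buffer. Rate constants are normalized to DMSO controls.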
KB-3-1 cytotox: qHTS assay for MDR1-selective chemotherapeutics: Primary screen using the parental adenocarcinoma cell KB-3-1; 400,000 compounds, 1.4% hits; KB-3-1 viability, CellTiter-Glo ATP luminescence, 72 h; Potency, µM (titrated, usually from 46.1 µM), actives largely listed as cytotoxic; further: nearly all actives have a fitted effect of over 60% in size
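Screening of KB-3-1 cells (DMEM, 10% FBS, phenol-red free) ran from lowest to highest compound concentration; after 72 h at 37 °C viability was read luminescently and curves fitted.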
KCNH2 3.1 inh: qHTS for Inhibitors of KCHN2 3.1: Mutant qHTS | 340,000 compounds, 0.95% hits | AID 720553, 2013 | U2OS KCNH2 3.1, thallium flux FluxOr; active compounds read low | activity change, % (tested at about 1.8 µM);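 active means maximum activity change below -70%; inconclusive means maximum activity change from -70% to -50%; inactive means maximum activity change above -50%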;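 further: thallium influx rate constant from kinetic fluorescence after stimulation buffer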
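U2OS cells transduced with KCNH2 3.1 mutant virus (1.77 x 10^8 /mL, 4 h), plated overnight at 37 C, loaded 45 min with FluxOr dye plus Red40 quencher. Thallium flux rate constant from kinetic reads after stimulation buffer, normalised to controls.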
MCF10A rerep: A quantitative high throughput screen for small molecules that induce DNA re-replication in MCF 10a normal breast cells; MCF 10A DNA re-replication, Hoechst nuclear intensity, 48 h; 350,000 compounds, 2.9% hits; Potency, µM (top dose mostly 46.1 µM), most hits filed as activators; further: nearly all actives have a fitted effect of over 50% in size
KB-V1 cytotox: qHTS assay for MDR1-selective chemotherapeutics: Primary screen using the drug-selected MDR subline cells KB-V1; KB-V1 MDR cells viability, CellTiter-Glo, 72 h; Potency, µM (highest dose often 46.1 µM), hits mostly cytotoxic; 400,000 compounds, 3.4% hits; AID 1347076, 2019; further: nearly all actives have a fitted effect of over 60% in size
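Readout: CellTiter-Glo luminescence, 10 min after addition. Cells: KB-V1 MDR subline, 72 h at 37 degrees C with compound. Analysis: corrected, normalized data fitted to concentration-effect curves.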
SW480 rereplic: A quantitative high throughput screen for small molecules that induce DNA re-replication in SW480 colon adenocarcinoma cells. SW480 DNA re-replication, Hoechst DNA content imaging, 48 h. 340,000 compounds, 1.8% hits. Potency, µM (highest dose often 46.1 µM), most hits filed as activators. AID 624297, 2012; further: nearly all actives have a fitted effect of over 55% in size
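Readout is total intensity of Hoechst-stained nuclei, excited at 405 nm and collected at 500-530 nm. Compound treatment lasted 48 hr at 37 C in 5% CO2 before staining.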
Hits are given with their value; – = inactive; ? = inconclusive; · = no result shown; [ ] = dose if it differs, or a comment. An excerpt weighted towards active compounds, which were near 7.6% of everything screened. Unless noted, the call rests on the fitted dose curve; in most records, active means well fitted curve in the direction sought with a large enough effect; inconclusive means small, poorly fitted or top-dose-only effect, or another doubt; inactive means no such curve, though single readings can be large; an effect the other way counts as inactive or inconclusive.

SMILES	KCNH2 WT inh	KB-3-1 cytotox	KCNH2 3.1 inh	MCF10A rerep	KB-V1 cytotox	SW480 rereplic
NCCNc1ccc([N+](=O)[O-])c2cccnc12	–	?	–	0.651µM	–	–
c1ncn(C23CC4CC(CC(C4)C2)C3)n1	–	–	–	?	–	–
CSc1ccc(Cl)c(C(=O)OCC(=O)N2CCN(C(=O)c3ccco3)CC2)c1	–	–	–	–	?	?
O=C(Nc1ccccc1)C1=C[C@H](c2ccccc2)C[C@H](OCCCCO)O1	–	?	–	18µM	?	–
O=C(Oc1ccc(Br)cc1)C1CC(=O)N(c2ccc(F)cc2)C1 (stereo not given)	–	–	–	?	–	–
Cc1nonc1OCCNc1ccc([N+](=O)[O-])c2cccnc12	–	–	–	–	?	0.517µM
Clc1ccccc1Cl	·	·	·	–	·	–
CC([C@H](O)c1ccccc1)N(C)C (stereo not given in full)	·	·	·	–	·	–
COc1cccc(NP(=O)(Oc2ccccc2)Oc2ccccc2)c1	–	5.8µM	–	3.3µM	–	16µM
Cc1ccc(NP(=O)(Oc2ccccc2F)Oc2ccccc2F)cc1	–	–	–	18.4µM	?	?
CC(O)CNc1ccc([N+](=O)[O-])c2cccnc12 (stereo not given)	–	–	–	–	–	–
CC(=O)O[C@H]1CCC2C3CCC4=CC(=O)CCC4=C3C=C[C@@]21C (stereo not given in full)	–	?	–	–	8.2µM	–
N#Cc1cc2c(nc1SCC(=O)Nc1cc(Cl)cc(Cl)c1)C1CCN2CC1	–	–	–	2.3µM	4.6µM	–
COc1ccc(N=Cc2c(O)n(Cc3ccccc3)c(=S)[nH]c2=O)c(OC)c1	–	–	–	–	–	–
CCCCN=C[C@]12CCC(O)CC1(O)CCC1[C@@H]2CC[C@]2(C)[C@H](C3C=CC(=O)O3)CCC12O (stereo not given in full)	–	0.231µM	–	?	0.517µM	2.31µM
CS(=O)(=O)c1ccc(C2=C(CNC(=O)c3cccs3)[C@H]3CC[C@@H](C2)N3Cc2ccco2)cc1	–	–	-93.8	·	–	·
COc1ccc2c(c1)/C(=C/c1cnc[nH]1)C(=O)N2	–	?	–	?	10µM	?
COc1ccc(NC(=O)c2cccn(Cc3ccc(Cl)cc3)c2=O)c(OC)c1	·	–	·	·	?	·
N#Cc1cc2c(nc1SCC(=O)Nc1ccc(F)c(Cl)c1)C1CCN2CC1	·	–	·	·	15µM	·
CCCCCn1c(=O)c(C(=O)Nc2cccc(C)n2)c(O)c2ccccc21	–	–	–	–	?	–
O=C(NCC1=C(c2ccc3ccccc3c2)C[C@@H]2CC[C@H]1N2Cc1ccco1)c1ccc([N+](=O)[O-])cc1	–	?	-98.9	·	?	·
CCC1(CC)C(=O)NC(=O)NC1=O	·	·	·	–	·	–
N#Cc1cccc(NC(=O)CSc2nc3c(cc2C#N)N2CCC3CC2)c1	·	?	·	·	–	·
COc1ccc(/C=N/N=C(/N)N[N+](=O)[O-])c(OC)c1	–	1.5µM	–	?	1µM	–
COc1cc2c3cc1Oc1cc(ccc1O)C[C@@H]1c4c(cc(OC)c(O)c4Oc4cccc(c4)C[C@@H]3N(C)CC2)CC[N+]1(C)C	–	–	–	–	–	–
C[C@]12CCC3C(CCC4=CC(O)CC[C@@]43/C=N/O)C1(O)CCC2C1=CC(=O)OC1 (stereo not given in full)	–	0.291µM	–	?	0.651µM	3.66µM
CN(C)c1ccc(C=C(C#N)C#N)cc1	–	–	–	–	–	–
C[C@]12CC[C@H]3[C@@H](CC=C4C[C@@H](O)CC[C@@]43C)[C@@H]1CC[C@@H]2O	·	·	·	–	·	–
CC(=O)O[C@@]12CO[C@@H]1C[C@H](OC1OCC(O)C(O)C1O)[C@@]1(C)C(=O)[C@H](O)C3=C(C)[C@@H](OC(=O)[C@H](O)[C@@H](NC(=O)c4ccccc4)c4ccccc4)C[C@@](O)([C@@H](OC(=O)c4ccccc4)C12)C3(C)C (stereo not given in full)	–	1µM	–	0.58µM	–	5.8µM
